Most compounds without a hit are left out; they make up all but 5.8% or so of the library.
TRPV1 ag – activates the human vanilloid receptor TRPV1. Q8NER1. actives 0.19% (n = 320,000). activation, % at 8.33 µM. TRPV1-expressing cells, Fluo-8 calcium influx, agonist mode. AID 540275; in the data active means activation above about 80%; inconclusive means between about 30% and that limit
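Fluo-8 calcium influx in TRPV1-expressing cells, kinetic read (ex 480/em 520 nm). Compound added and read 3 min for agonist activity, followed by capsaicin at EC20 final and 2 min further read for enhancement.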
TRPV1 PAM – human TRPV1 potentiation; TRPV1-expressing cells, Fluo-8 calcium influx, capsaicin EC20 potentiation; Q8NER1; potentiation, % at 8.33 µM; AID 540277; actives 0.02% (n = 320,000); in the data active means potentiation above about 80%; inconclusive means between about 30% and that limit
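TRPV1-expressing cells were cultured overnight at 35.5C and loaded with Fluo-8 calcium dye for 40 to 90 min at room temperature. After a 10 s baseline, compound was added and calcium influx was read kinetically for 3 min (ex 480/em 520 nm).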
uPA generation – inhibitors of cell surface uPA generation; cell surface uPA generation assay, qHTS; Potency, µM (top dose mostly 38.3 µM), hits mostly inhibitors; actives 0.31% (n = 330,000); AID 540303; active means well fitted inhibition curve with a large enough effect; inconclusive means small, poorly fitted or top-dose-only effect; inactive means no such curve, though single readings can be large or run the other way; tested in mouse RAW 264.7 cells; further: nearly all actives have a fitted effect of over 55% in size
RORgamma inh – inhibitors of mouse ROR gamma transcriptional activity; P51450; Drosophila S2 Gal4-RORgamma UAS-luciferase reporter, 20 h; Potency, µM (series often up to 53.6 µM), most hits filed as inhibitors; actives 5.4% (n = 310,000); further: nearly all actives have a fitted effect of over 60% in size
Target sequence (P51450 whole entry, looked up, the tested form may be a part): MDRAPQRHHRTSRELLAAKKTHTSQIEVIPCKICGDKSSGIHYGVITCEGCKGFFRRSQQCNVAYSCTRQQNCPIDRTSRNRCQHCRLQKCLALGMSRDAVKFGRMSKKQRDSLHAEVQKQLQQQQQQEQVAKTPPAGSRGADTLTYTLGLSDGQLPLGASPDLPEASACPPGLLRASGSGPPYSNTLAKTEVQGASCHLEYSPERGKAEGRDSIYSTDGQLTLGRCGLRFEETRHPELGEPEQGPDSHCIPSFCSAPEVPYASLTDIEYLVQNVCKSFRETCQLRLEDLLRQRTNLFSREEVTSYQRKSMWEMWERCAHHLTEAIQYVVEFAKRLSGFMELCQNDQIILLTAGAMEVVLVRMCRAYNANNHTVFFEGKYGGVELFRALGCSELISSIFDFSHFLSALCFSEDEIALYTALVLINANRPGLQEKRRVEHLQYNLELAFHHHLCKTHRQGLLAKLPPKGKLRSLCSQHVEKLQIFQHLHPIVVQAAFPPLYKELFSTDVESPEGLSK
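Compounds are pin-transferred onto Drosophila Schneider cells expressing a copper-inducible Gal4–ROR gamma transactivation domain fusion. After 1 hr, copper sulfate is added to 700 uM final; luciferase is read 20 hr later.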
Gal4-VP16 FLuc – counter-screen for ROR gamma inhibitors: Gal4-VP16 reporter | Drosophila S2 Gal4-VP16 UAS-luciferase, luminescence, 20 h | Potency, µM (top dose mostly 53.6 µM), usual class: inhibitors | actives 3.5% (n = 310,000);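 further: Gal4-VP16 expression switched on by copper sulfate through the metallothionein promoter; nearly all actives have a fitted effect of over 50% in size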
Large screens that a line does not name were inactive. Unless noted, the call rests on the fitted dose curve; in most records, active means well fitted curve in the direction sought with a large enough effect; inconclusive means small, poorly fitted or top-dose-only effect, or another doubt; inactive means no such curve, though single readings can be large; an effect the other way counts as inactive or inconclusive.

COCC1CCCCN1C(=O)c1cc(COc2ccc3ncccc3c2)on1 (stereo not drawn)	uPA generation inconclusive, Gal4-VP16 FLuc 7.1µM
COc1ccc(-c2cc(C(=O)NC3=NCCS3)c3ccccc3n2)cc1OC	TRPV1 ag inconclusive, RORgamma inh inconclusive
CCc1ccccc1NC(=S)NCC1CCN(c2ccc(OC)cc2)C1 (stereo not drawn)	RORgamma inh 2.5µM, Gal4-VP16 FLuc 10µM
O=C1/C(=N/n2cnnc2)c2ccccc2N1Cc1ccccc1	none (no result: uPA generation)
CCCCCCCCCCOC(=O)Cn1c(COc2cccc(C)c2)[n+](C)c2ccccc21	Gal4-VP16 FLuc 11µM
Cc1ccc(NC(=O)c2nc[nH]c2C(=O)NCC(=O)OC(C)(C)C)cc1	RORgamma inh 6.3µM, Gal4-VP16 FLuc inconclusive
Cc1ccc(-n2c(=S)[nH]c3nc4c(cc3c2=O)COC(C)(C)C4)cc1	RORgamma inh 3.5µM, Gal4-VP16 FLuc inconclusive
O=C1CNC(=S)N1c1nc2ccccc2s1	RORgamma inh 0.79µM, Gal4-VP16 FLuc 5.6µM
COc1ccc(C(=O)Nc2ccc3c(c2)Cc2ccccc2-3)cc1	none
Cc1cc(SCC(=O)c2cc3ccccc3o2)nc2ccccc12	RORgamma inh 11µM, Gal4-VP16 FLuc inconclusive (no result: uPA generation)
COc1cccc(NC(=O)CN2C(=O)NC3(CCc4ccccc43)C2=O)c1 (stereo not drawn)	none (no result: RORgamma inh, Gal4-VP16 FLuc)
COc1ccc(-c2n[nH]c(C)c2-c2cnn(-c3ccccc3)c2)c(O)c1C	RORgamma inh 11µM, Gal4-VP16 FLuc inconclusive
COc1cccc2sc(NNC(=O)COc3ccccc3)nc12	RORgamma inh 4.5µM
COc1ccc(-n2cc(CNCCCn3ccnc3)c(-c3cccc(F)c3)n2)cc1	RORgamma inh 11µM, Gal4-VP16 FLuc 32µM
C/C(CC(=O)Nc1ccc(N(C)C)cc1)=N\NC(=O)C(=O)NCc1ccccc1	none
C=C(C)CNC(=S)N/N=C/c1ccco1	RORgamma inh 0.56µM, Gal4-VP16 FLuc 3.2µM
Oc1c(Br)cc(Br)cc1CNc1cccc2cccnc12	uPA generation inconclusive, RORgamma inh 14.1µM, Gal4-VP16 FLuc 8.91µM
Cc1cc(C(=O)Nc2ccccc2N2CCCCC2)no1	TRPV1 ag inconclusive
CC(=O)Nc1ccc(NC2=Nc3ccccc3N3C2=Nc2c(c(C)nn2-c2ccccc2)C3c2ccccc2)cc1 (stereo not drawn)	TRPV1 PAM inconclusive, RORgamma inh 0.089µM, Gal4-VP16 FLuc 0.89µM
Cc1[nH]nc(N2CCCCCC2)c1[N+](=O)[O-]	none
CC(=O)/C=C/c1ccc2ccccc2n1	RORgamma inh 10µM, Gal4-VP16 FLuc inconclusive
C[C@H](O/N=C1/[C@H]2O[C@@H]2[C@@H](O)[C@H]2[C@H]1CCn1c(=O)n(-c3ccccc3)c(=O)n12)c1cn([C@H]2COC[C@H]2O)nn1	none (no result: TRPV1 ag, TRPV1 PAM, uPA generation)
S=c1[nH]c(-c2ccccc2)cn1/N=C/c1cccc2ccccc12	RORgamma inh 2.5µM, Gal4-VP16 FLuc inconclusive
Cc1ccc(S(=O)(=O)Nc2ccc(C(=O)N3CCCC3)cc2)cc1	none
Cc1ccc(NC(=S)NC(=O)/C=C/c2ccco2)c(O)c1	RORgamma inh 8.9µM, Gal4-VP16 FLuc inconclusive
CN(CCCC(=O)Nc1ccccc1)S(=O)(=O)c1ccc(Cl)cc1	TRPV1 ag inconclusive
COc1ccc(C(=O)N/N=C(\N)c2cc3ccccc3oc2=O)cc1	RORgamma inh 0.89µM, Gal4-VP16 FLuc inconclusive
COc1cc(OC)cc(C(=O)NCC(=O)OC(C)C(=O)NC(C)C2CC3CCC2C3)c1 (stereo not drawn)	none (no result: TRPV1 ag, TRPV1 PAM, RORgamma inh, Gal4-VP16 FLuc)
CCOC(=O)c1ccc(NC(=O)c2nc[nH]c2C(=O)N(C)Cc2ccccc2)cc1	RORgamma inh 10µM, Gal4-VP16 FLuc inconclusive
COc1ccc(NC(C)=O)cc1NS(=O)(=O)c1cn(C)c(=O)n(C)c1=O	none
CSCC[C@H](NC(=O)[C@H](Cc1ccccc1)n1c(=O)[nH]c2ccccc2c1=O)C(=O)N1CCC(C(=O)O)CC1	none
O=C(Nc1nnc(-c2ccco2)o1)c1ccc(Cl)s1	uPA generation inconclusive, RORgamma inh 2µM, Gal4-VP16 FLuc 0.63µM
Cc1ccc(NS(=O)(=O)c2ccc(C(=O)N3CCN(c4ncccn4)CC3)cc2)cc1	Gal4-VP16 FLuc 1.26µM
O=C(O)c1ccc2c(c1)C(=O)N([C@@H](C(=O)O)C(c1ccccc1)c1ccccc1)C2=O	none (no result: TRPV1 ag, TRPV1 PAM, uPA generation)
Cc1ccc(S(=O)(=O)N(C)c2cccc3cccnc23)cc1	none (no result: TRPV1 ag, TRPV1 PAM, uPA generation)
CN(C)S(=O)(=O)c1ccc(C(=O)Nc2nc(-c3cc4ccccc4o3)cs2)cc1	RORgamma inh inconclusive, Gal4-VP16 FLuc 6.31µM
OC[C@@H]1[C@@H](c2ccc(Cl)cc2)C(c2ccc(F)cc2)=NN1c1ccccc1	Gal4-VP16 FLuc inconclusive (no result: TRPV1 ag, TRPV1 PAM)
COC(=O)c1cc(=O)n(Cc2ccc(F)cc2)c(=Nc2ccccc2)s1	uPA generation 7.08µM, RORgamma inh inconclusive
Cc1onc(-c2ccccc2Cl)c1C(=O)OCC(=O)N1CCCCC1	none (no result: TRPV1 ag, TRPV1 PAM, RORgamma inh, Gal4-VP16 FLuc)
O=C(Nc1cccc(Br)c1)c1cc(S(=O)(=O)N2CCOCC2)cs1	TRPV1 ag inconclusive, RORgamma inh inconclusive
CNC(=O)c1cc(Oc2ccc(NC(=O)Nc3ccc(Cl)c(C(F)(F)F)c3)cc2)ccn1	uPA generation inconclusive, RORgamma inh inconclusive, Gal4-VP16 FLuc 8.9µM
Cc1cnc(CNc2nc(-c3ccoc3)nc3ccccc23)cn1	none (no result: TRPV1 ag, TRPV1 PAM, uPA generation)
Cc1ccc2cccc(NC(=O)C(F)(F)F)c2n1	RORgamma inh inconclusive
CN1CCN(c2ccc(NC(=O)c3ccc4ccccc4c3)cc2)CC1	TRPV1 ag inconclusive, RORgamma inh 11.2µM, Gal4-VP16 FLuc inconclusive
CCOC(=O)/C(=N/Nc1ccc(OC)cc1)Sc1nnc(CCc2ccccc2)n1-c1ccccc1	RORgamma inh 7.08µM, Gal4-VP16 FLuc inconclusive
COc1ccc(-c2nnc(SCC(=O)NCc3ccco3)o2)cc1	RORgamma inh 0.56µM, Gal4-VP16 FLuc inconclusive
CCC(C)C(NC(=O)OC(C)(C)C)C(=O)NC1COC2CC(n3cc(F)c(=O)[nH]c3=O)OC12 (stereo not drawn)	none (no result: TRPV1 ag, TRPV1 PAM, uPA generation)
O=C(Cc1ccccc1F)Nc1nc2ccccc2[nH]1	RORgamma inh 10µM, Gal4-VP16 FLuc inconclusive
Cc1cccc(C)c1NC(=O)CN1C(=O)NC(C)(CCc2ccccc2)C1=O (stereo not drawn)	none
O=S(=O)(NN1CCOCC1)c1ccc(Br)cc1	none (no result: RORgamma inh, Gal4-VP16 FLuc)
CC(C)(C)OC(=O)[C@H](Cc1ccccc1)NC(=O)c1nc[nH]c1C(=O)N[C@@H](CCCCN)C(=O)OC(C)(C)C	none (no result: TRPV1 ag, TRPV1 PAM, RORgamma inh, Gal4-VP16 FLuc)
COc1cnc(-c2ccccn2)nc1Sc1ccc(C)cc1	RORgamma inh 1.1µM, Gal4-VP16 FLuc 10µM
CCCc1n[nH]c(=S)n1Cc1ccco1	none
CCn1c(C)cc(C(=O)CN2C(=O)c3ccccc3S2(=O)=O)c1C	none (no result: RORgamma inh, Gal4-VP16 FLuc)
CCn1c(CCc2ccccc2)n[nH]c1=S	RORgamma inh 8.9µM, Gal4-VP16 FLuc inconclusive
COc1ccc(C2SCCN2C(=S)Nc2ccc(Cl)cc2)cc1 (stereo not drawn)	RORgamma inh 13µM, Gal4-VP16 FLuc inconclusive
CCCCC(=O)Nc1nnc(C2=COCCO2)o1	RORgamma inh 13µM
CC(=O)c1ccc(NC(=S)Nc2cccc(S(=O)(=O)Nc3c(C)n(C)n(-c4ccccc4)c3=O)c2)cc1	none
O=C(NCCc1ccccc1)c1noc2c1CCc1ccccc1-2	none (no result: uPA generation)
C(=N\Nc1nc2ccccc2[nH]1)/c1c[nH]c2ccccc12	RORgamma inh 3.5µM, Gal4-VP16 FLuc 10µM
CCCn1nnnc1NC(=O)c1ccc2ccccc2c1	RORgamma inh 1.6µM, Gal4-VP16 FLuc 1µM
COc1ccc2c(c1)CCc1c(C(=O)NCCc3ccc(OC)c(OC)c3)noc1-2	none (no result: uPA generation)
Cc1ccc(NS(=O)(=O)c2ccc(C(=O)N3CCN(S(=O)(=O)c4ccccc4)CC3)cc2)cc1	uPA generation 7.08µM (no result: RORgamma inh, Gal4-VP16 FLuc)
CCc1nnc(NC(=O)c2cc(-c3ccccn3)nc3ccc(Br)cc23)s1	RORgamma inh 20µM, Gal4-VP16 FLuc inconclusive

From PubChem
